Where a chain is given by its changes, count along the chain named. In all, about 16,000 sequences were measured (“ka relative to ugcaugu”: median about 0.0091, highest 2% from about 0.032 on). Only a selection was taken, and the highest values are over-represented in it overall.
T1: RBFOX1 RRM (Homo sapiens, UniProt Q9NWB1 109-208)
T1 sequence: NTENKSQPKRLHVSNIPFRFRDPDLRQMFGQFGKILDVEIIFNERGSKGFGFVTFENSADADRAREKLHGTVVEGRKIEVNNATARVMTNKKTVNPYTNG

B1: UGUUGCG (DNA:RNA)
RNA: GGGAGACCGGAAUUCAGAUUGUCCUGUUGCGUUAAAUCCCGUCGUAGCCACCA
DNA 1: CAATCTGAATTCCGGTCTCCC
DNA 2: TGGTGGCTACGACGGGATT
B2: UGCGUUG (DNA:RNA)
RNA: B1 RNA with U27C, U28G, G29U, C30U
DNA 1: CAATCTGAATTCCGGTCTCCC
DNA 2: TGGTGGCTACGACGGGATT
B3: CGUUGCG (DNA:RNA)
RNA: B1 RNA with U25C
DNA 1: CAATCTGAATTCCGGTCTCCC
DNA 2: TGGTGGCTACGACGGGATT
B4: AAUGGAA (DNA:RNA)
RNA: B1 RNA with U25A, G26A, U28G, C30A, G31A
DNA 1: CAATCTGAATTCCGGTCTCCC
DNA 2: TGGTGGCTACGACGGGATT
B5: UGCUCCC (DNA:RNA)
RNA: B1 RNA with U27C, G29C, G31C
DNA 1: CAATCTGAATTCCGGTCTCCC
DNA 2: TGGTGGCTACGACGGGATT
B6: UGCUCCG (DNA:RNA)
RNA: B1 RNA with U27C, G29C
DNA 1: CAATCTGAATTCCGGTCTCCC
DNA 2: TGGTGGCTACGACGGGATT
B7: CGUGCUC (DNA:RNA)
RNA: B1 RNA with U25C, U28G, G29C, C30U, G31C
DNA 1: CAATCTGAATTCCGGTCTCCC
DNA 2: TGGTGGCTACGACGGGATT
B8: UGGCCCG (DNA:RNA)
RNA: B1 RNA with U27G, U28C, G29C
DNA 1: CAATCTGAATTCCGGTCTCCC
DNA 2: TGGTGGCTACGACGGGATT
B9: GUGCUCC (DNA:RNA)
RNA: B1 RNA with U25G, G26U, U27G, U28C, G29U, G31C
DNA 1: CAATCTGAATTCCGGTCTCCC
DNA 2: TGGTGGCTACGACGGGATT
B10: UGGCUCC (DNA:RNA)
RNA: B1 RNA with U27G, U28C, G29U, G31C
DNA 1: CAATCTGAATTCCGGTCTCCC
DNA 2: TGGTGGCTACGACGGGATT
B11: UGGCUCG (DNA:RNA)
RNA: B1 RNA with U27G, U28C, G29U
DNA 1: CAATCTGAATTCCGGTCTCCC
DNA 2: TGGTGGCTACGACGGGATT
B12: GUGCUCU (DNA:RNA)
RNA: B1 RNA with U25G, G26U, U27G, U28C, G29U, G31U
DNA 1: CAATCTGAATTCCGGTCTCCC
DNA 2: TGGTGGCTACGACGGGATT
B13: GUGCUCG (DNA:RNA)
RNA: B1 RNA with U25G, G26U, U27G, U28C, G29U
DNA 1: CAATCTGAATTCCGGTCTCCC
DNA 2: TGGTGGCTACGACGGGATT
B14: CGCUACC (DNA:RNA)
RNA: B1 RNA with U25C, U27C, G29A, G31C
DNA 1: CAATCTGAATTCCGGTCTCCC
DNA 2: TGGTGGCTACGACGGGATT
B15: AGAGCCU (DNA:RNA)
RNA: B1 RNA with U25A, U27A, U28G, G29C, G31U
DNA 1: CAATCTGAATTCCGGTCTCCC
DNA 2: TGGTGGCTACGACGGGATT
B16: UAUGCGC (DNA:RNA)
RNA: B1 RNA with G26A, U28G, G29C, C30G, G31C
DNA 1: CAATCTGAATTCCGGTCTCCC
DNA 2: TGGTGGCTACGACGGGATT
B17: CUUCGUU (DNA:RNA)
RNA: B1 RNA with U25C, G26U, U28C, C30U, G31U
DNA 1: CAATCTGAATTCCGGTCTCCC
DNA 2: TGGTGGCTACGACGGGATT
B18: UCCGGCC (DNA:RNA)
RNA: B1 RNA with G26C, U27C, U28G, G31C
DNA 1: CAATCTGAATTCCGGTCTCCC
DNA 2: TGGTGGCTACGACGGGATT
B19: UUACUUG (DNA:RNA)
RNA: B1 RNA with G26U, U27A, U28C, G29U, C30U
DNA 1: CAATCTGAATTCCGGTCTCCC
DNA 2: TGGTGGCTACGACGGGATT
B20: GAGUGAG (DNA:RNA)
RNA: B1 RNA with U25G, G26A, U27G, C30A
DNA 1: CAATCTGAATTCCGGTCTCCC
DNA 2: TGGTGGCTACGACGGGATT

biological target: T1, RBFOX1 RRM; experiment: EMSA; HiTS-Eq, 1 nM pool, 10 min; buffer printed only for the single-RNA assays: 10 mM Tris pH 7.5, 150 mM NaCl, 3.4 mM EDTA, 0.001% NP-40, 30 C; settings: tags: His6 N-terminal (pET28a); label: 5' 32P
In short: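 Purified RbFox RRM, wild type or mutant, was incubated for 10 min in 50 µL with 1 nM of a 5′-radiolabelled RNA pool carrying 7 randomized nucleotides, whose flanks were annealed to DNA oligonucleotides, over a series of increasing protein concentrations. Unbound RNA was resolved on 8% native PAGE, cut out, reverse-transcribed, barcoded by PCR and sequenced on an Illumina HiSeq 2500. Relative association constants were derived from changes in read counts for each RNA species versus the control reaction and normalised to the cognate motif.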

Point of comparison: B12, binding signal 0.0226 KA relative to UGCAUGU. Against it:
- B1 — higher, 0.0326 KA relative to UGCAUGU
- B2 — higher, 0.0296 KA relative to UGCAUGU
- B3 — lower, 0.0173 KA relative to UGCAUGU
- B4 — lower, 0.00264 KA relative to UGCAUGU
- B5 — lower, 0.00242 KA relative to UGCAUGU
- B6 — lower, 0.0132 KA relative to UGCAUGU
- B7 — lower, 0.0133 KA relative to UGCAUGU
- B8 — lower, 0.0217 KA relative to UGCAUGU
- B9 — higher, 0.0357 KA relative to UGCAUGU
- B10 — lower, 0.00985 KA relative to UGCAUGU
- B11 — higher, 0.0396 KA relative to UGCAUGU
- B13 — higher, 0.0432 KA relative to UGCAUGU
- B14 — lower, 0.00834 KA relative to UGCAUGU
- B15 — lower, 0.00804 KA relative to UGCAUGU
- B16 — lower, 0.0181 KA relative to UGCAUGU
- B17 — lower, 0.0135 KA relative to UGCAUGU
- B18 — lower, 0.00966 KA relative to UGCAUGU
- B19 — lower, 0.0182 KA relative to UGCAUGU
- B20 — lower, 0.0102 KA relative to UGCAUGU

From article PMC9911399, “Two distinct binding modes provide the RNA-binding protein RbFox with extraordinary sequence specificity”
